# Bioassay records as filed in PubChem.
# 14-3-3 Bad inh = disrupts binding of bovine 14-3-3 zeta to phospho-Bad peptide. P63103. 220,000 compounds, 0.71% hits. inhibition, % at 21.7 µM. TR-FRET 14-3-3zeta/Dy647-pBad peptide displacement, 1 h. AID 781;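 active = inhibition above about 70%, limit read from the data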;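 also: 0% = full 14-3-3 plus peptide FRET controls and 100% = background without 14-3-3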
# Target sequence (P63103 whole entry, looked up): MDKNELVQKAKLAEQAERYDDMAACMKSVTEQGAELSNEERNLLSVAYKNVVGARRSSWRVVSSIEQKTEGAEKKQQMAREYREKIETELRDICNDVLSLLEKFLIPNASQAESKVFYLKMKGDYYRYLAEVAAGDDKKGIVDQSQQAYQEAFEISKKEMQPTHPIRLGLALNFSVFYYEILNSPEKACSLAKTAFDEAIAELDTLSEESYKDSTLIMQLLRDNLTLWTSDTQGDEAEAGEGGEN
# Mcl1-Bid inh = Mcl-1/Bid interaction inhibition | TR-FRET Mcl-1/Bid-Dy647 peptide binding, 1536-well | 220,000 compounds, 0.97% hits | Q07820 | AID 1021 | inhibition, % at 21.7 µM;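 active = compounds that cut the binding signal by more than half at the single screening dose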;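 also: His-tagged Mcl-1 with europium anti-His antibody binding Bid BH3 peptide; 0% = Mcl-1 plus peptide wells and 100% = peptide-only wells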
# Target sequence (Q07820 whole entry, looked up): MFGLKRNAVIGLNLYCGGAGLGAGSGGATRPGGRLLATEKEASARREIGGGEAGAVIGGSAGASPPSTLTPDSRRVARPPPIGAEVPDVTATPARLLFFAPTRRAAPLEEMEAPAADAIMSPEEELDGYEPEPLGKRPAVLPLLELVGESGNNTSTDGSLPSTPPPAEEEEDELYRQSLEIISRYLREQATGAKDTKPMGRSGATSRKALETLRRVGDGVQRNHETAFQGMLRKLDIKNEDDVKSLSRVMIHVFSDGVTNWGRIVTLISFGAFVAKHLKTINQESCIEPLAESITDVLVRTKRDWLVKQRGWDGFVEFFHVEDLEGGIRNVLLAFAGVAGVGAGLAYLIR
# NCF1 inh = p47phox (human) inhibition; p47phox/p22phox peptide binding, fluorescence polarization, 2 h; inhibition, % at 24.7 µM; 220,000 compounds, 0.53% hits; AID 1274;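 also: 0% = p47phox with labelled peptide and 100% = labelled peptide alone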
# Mcl-1 Bim block = human Bim-Mcl-1 interaction inhibition; Bead-based flow cytometry, Bim peptide-Mcl-1 binding; inhibition, % at 10 µM; 190,000 compounds, 0.1% hits; in the data active = inhibition above about 40%;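 also: 0% = no compound tracer wells and 100% = peptide blocker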
# Mcl1-Noxa inh = Mcl-1/Noxa interaction inhibition; Q07820; TR-FRET Mcl-1/Noxa peptide binding, 2 h; inhibition, % at 21.7 µM; 220,000 compounds, 1.5% hits; AID 1022;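 active = compounds that cut the protein-peptide binding signal by more than 50% relative to plate controls in a single-dose test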;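 also: His-tagged Mcl-1 with rhodamine Noxa BH3 peptide and terbium anti-His antibody; 0% = Mcl-1 plus Noxa peptide wells and 100% = peptide-only wells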
# eIF4E-4G inh = eIF4E/eIF4G interaction inhibition in translation initiation. 220,000 compounds, 0.37% hits. inhibition, % at 21.7 µM. AID 782. TR-FRET eIF4E-eIF4GI(517-606) binding, 2 h. P63073+Q04637;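 also: 0% = full FRET control wells and 100% = background wells lacking eIF4GI fragment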
# Starred values were filed as active, the others as inactive; . = no result shown; + = active, no number; [ ] = another dose, or the depositor's remark. This is a sample that favours compounds with a hit; in the whole collection about 3.3% have one here.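 The calls were made as follows, unless noted: active = inhibition above about 30% (limit read from the data); inactive = the rest.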
SMILES,14-3-3 Bad inh,Mcl1-Bid inh,NCF1 inh,Mcl-1 Bim block,Mcl1-Noxa inh,eIF4E-4G inh
Cc1ccc(C(C)C)c(OCc2nn(CC(=O)c3ccc(OC(F)F)cc3)c3[n+]2CCCCC3)c1,4,11,-1,-1,9,-1
COc1cc(CN2CCC(C(=O)N3CCN(c4ccccc4F)CC3)CC2)cc(OC)c1O,54,51*,-4,0,29,10
CCC1CCC(C(=O)NC(C(=O)NCCCN2CCCCC2C)C(C)C)CC1 (centres undefined),-22,-10,-8,1,1,0
Cc1ccc(S(=O)(=O)/N=C2/C=C(Sc3ncn[nH]3)C(=O)c3ccccc32)cc1,88*[fluorescence artefact?],65*,53*,-7,98*,34*[fluorescence artefact?]
C/C=C(\C)CN1CCN(c2ccccc2)CC1,74*,45,1,-2,45,12
CC1=NN(C(N)=S)C(=O)C1N=Nc1ccc(O)cc1 (centres undefined),-10,-39,-13,3,78*,-2
Cc1cc(C)cc(NC(=O)COc2ccc(C(=S)N3CCOCC3)cc2)c1,-11,-21,7,-2,-3,-1
O=C(COC(=O)c1cnccn1)NCc1ccc2c(c1)OCO2,2,-18,-2,0,22,4
CCN1C(=O)C2(C(C(=O)c3ccc(C)o3)=C(O)C(=O)N2CCCN(C)C)c2ccccc21 (centres undefined),-1,-98,-16,.,-7,3
CCC(=O)NC(c1ccc(N(C)C)cc1)c1c(O)ccc2ccccc12 (centres undefined),-2,-18,-2,1,51*,2
COc1ccc(CC(=O)Nc2ccc(OC)nc2)cc1,-4,-45,2,1,3,4
CCCC(c1nnnn1Cc1ccc(F)cc1)N1CCN(C2CCCCC2)CC1 (centres undefined),75*,33,-16,0,36,-13
COc1ccc(N2CCN(C(=O)CCNC(=O)Cn3ccc4ccccc4c3=O)CC2)cc1,55,-25,-8,-3,12,78*
Cc1ccc(Nc2ccc(S(=O)(=O)N3CCOCC3)cc2[N+](=O)[O-])c(C)c1,5,-33,1,-1,23,-4
c1ccc(CNc2nc(NCc3ccccc3)c3ccccc3n2)cc1,42,24,88*,.,60*,11
O=c1ccc(Oc2nc(N3CCCCC3)nc(N3CCCCC3)n2)n[nH]1,74*,-41,-1,1,4,1
CC(NC(=O)CCc1nnc(CCCc2ccccc2)o1)c1ccccc1 (centres undefined),-10,6,4,0,-12,-2
O=C(O)/C(=C\c1ccc(Cl)c([N+](=O)[O-])c1)c1ccc(S(=O)(=O)N2CCCCC2)s1,-2,-6,-12,-1,56*,4
CC1=NNC(=O)C1CC(=O)N/N=C(\C)c1ccco1 (centres undefined),-8,-51,-2,0,112*,1
Cn1ncc(N=Cc2ccccc2O)c1C(=O)N1CCOCC1,-7,-19,+,0,-4,-5
CCCC(=O)Nc1c2c(nc3ccccc13)N(c1ccccc1)CC2,-1,-3,-13,-2,-17,3
O=C(COc1ccc([N+](=O)[O-])cc1)Nc1nnc(-c2cccnc2)s1,20,-11,-20,.,69*,15
CCOc1c(Cl)cc(Cl)cc1CNCCNCCO,72*,8,-47,-2,30,3
O=C(Cc1ccc(F)cc1)Nc1nnc(SCC(=O)NC2CCCC2)s1,-7,72*,-6,0,1,-1
Cc1ccc(-n2c(SC3CCOC3=O)nc3ccccc3c2=O)cc1 (centres undefined),1,-10,-15,-2,14,1
SMILES,14-3-3 Bad inh,Mcl1-Bid inh,NCF1 inh,Mcl-1 Bim block,Mcl1-Noxa inh,eIF4E-4G inh
O=C(O)c1cccc(Cn2c(Cl)c(/C=N/NC(=O)c3ccccc3)sc2=O)c1,22,-21,-25,-2,15,6
CCCNS(=O)(=O)c1ccc(-n2cnnn2)c(OC)c1,-6,-23,-6,-4,-12,-1
CCN1CCN(CCCNC(=O)C2c3ccccc3C(=O)N(c3ccc(OC)cc3)C2c2ccc(OC)cc2)CC1 (centres undefined),-5,-27,-4,-1,-1,1
Cc1ccc(S(=O)(=O)Cn2nnnc2C(CC(C)C)N2CCN(C)CC2)cc1 (centres undefined),-1,23,.,-1,3,0
COc1ccc(NC(=O)CN2C(=O)C(C)SC(C)C2=O)c(OC)c1 (centres undefined),-4,-13,-2,-2,-11,-4
Cc1ccccc1NC(=O)CSc1ccc(-c2ccco2)nn1,0,-12,-12,-3,13,10
CCn1c2ccccc2c2cc(N)ccc21,2,-7,-3,-8,62*,9
COc1ccc(CN(C)CC(=O)NC(C)c2ccccc2)c(OC)c1 (centres undefined),13,56*,.,3,-24,1
COc1cc(CC(C#N)(CO)c2nc3ccccc3[nH]2)ccc1OC(F)F (centres undefined),25,5,-5,7,13,-6
COc1ccc(CCn2c(SCC(=O)Nc3cc(C)on3)nc3ccsc3c2=O)cc1OC,20,38,49*,-1,-12,-94
O=C(Cc1ccccc1)Nc1ccc(N2CCCC2)cc1,.,-56,7,-2,82*,.
Cc1ccc2nc3c(c(Nc4ccc5c(c4)OCCO5)c2c1)CCC3,-17,-18,-17,-5,56*,15
CC(C)Cc1cc(CN2CCCC(CO)(Cc3cccc(Cl)c3)C2)[nH]n1 (centres undefined),-4,-21,-9,-5,17,1
CN1CCN(c2nc(-c3ccc(Cl)s3)cs2)CC1,5,-39,-9,-2,27,0
COc1ccc(S(=O)(=O)N2CCC(C(=O)NCCc3ccc4c(c3)OCO4)CC2)cc1,-5,-9,42*,-1,-6,1
COc1ccc(OCC(O)CNC(=O)c2sccc2Cl)cc1 (centres undefined),-12,-12,-5,.,-5,-2
O=S1(=O)c2ccccc2C(CCO)N1Cc1ccccc1 (centres undefined),-3,-46,-7,.,1,-3
N=C1/C(=C/c2ccc(-c3cccc(C(=O)O)c3)o2)C(=O)N=C2SC=C(c3ccccc3)N12,93*,98*,-74,0,109*,80*
CC(NC(=O)Nc1cccc([N+](=O)[O-])c1)(C(F)(F)F)C(F)(F)F,7,-5,-10,0,15,-5
N#Cc1c(N)sc(=S)c2c1CCN(Cc1ccccc1)C2,20,-1,-10,3,71*,-17
